Only some compounds are listed: those with a hit (about 7.4% of all), similar ones and a draw of the others.
SMN2 splice up = SMN2 splice variant enhancement | HEK293 SMN2-luciferase splicing reporter, luminescence, 30-36 h | Potency, µM (top dose mostly 46.1 µM), for the others: at the highest dose activity change, positive = activation, hits mostly activators | actives 2.8% (n = 210,000) | AID 1458; note: % of control where 0% means no effect; nearly all actives have a fitted effect of over 55% in size
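HEK293 cells carry an SMN2 […]–luciferase reporter in which exon 7 inclusion puts luciferase in frame. Cells were plated 10-12 h before compound addition, then incubated 30-36 h at 37C. ONE-Glo luminescence was read; sodium butyrate at 4.5 mM final served as control.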
Rab9 prom act = activates the Rab9 promoter; Huh7 Rab9 promoter-luciferase reporter, luminescence, 24 h; Potency, µM (titrated, usually from 9.22 µM), without a hit: at the top dose activation, negative = inhibition, actives largely listed as activators; actives 2.8% (n = 320,000); AID 485297; note: % of control where 0% means no effect; nearly all actives have a fitted effect of over 60% in size
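Promoter activation is measured as luciferase luminescence in Huh7 cells stably transfected with a Rab9 promoter–luciferase construct, following 24 h compound exposure at 37 °C and 10 min reagent incubation at ambient temperature.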
NPC1 promoter act = activates the NPC1 promoter; actives 2.4% (n = 320,000); AID 485313; Potency, µM (highest dose often 9.22 µM), inactives show at the top dose activation, hits mostly activators; Huh7 NPC1 promoter luciferase reporter, 24 h; note: % of control where 0% means no effect; nearly all actives have a fitted effect of over 60% in size
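Luminescence from an NPC1 promoter-driven luciferase reporter in stably transfected Huh7 cells was measured after 24 h compound treatment at 37 °C, followed by 10 min ambient incubation with luciferase detection reagent.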
ELG1 genotox = induces genotoxicity in HEK293T cells with luciferase-tagged ELG1 | HEK293T ELG1-luciferase reporter, luminescence, 16 h | Potency, µM (doses to about 46 µM), inactives show at the highest dose activity change, positive = activation, hits mostly activators | actives 1.3% (n = 330,000) | AID 504466; note: % of control where 0% means no effect; nearly all actives have a fitted effect of over 60% in size
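Cells (2,000/well) expressing the ELG1-luciferase fusion are dosed by pin tool and kept 16 hr at 37 °C, 5% CO2. Signal comes from ONE-Glo luciferase reagent after 30 min at room temperature.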
FLuc modulator = inhibits or activates purified firefly luciferase, miR-21 counter-screen. P08659. purified FLuc, Km substrates, luminescence inhibition. Potency, µM (highest dose often 57.5 µM), for the others: top-dose activity change, negative = inhibition, usual class: inhibitors. actives 6.9% (n = 360,000). AID 588342;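 note: plate controls were vehicle for no effect and reference inhibitor for full effect; nearly all actives have a fitted effect of over 55% in size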
Target sequence (P08659 whole entry, looked up): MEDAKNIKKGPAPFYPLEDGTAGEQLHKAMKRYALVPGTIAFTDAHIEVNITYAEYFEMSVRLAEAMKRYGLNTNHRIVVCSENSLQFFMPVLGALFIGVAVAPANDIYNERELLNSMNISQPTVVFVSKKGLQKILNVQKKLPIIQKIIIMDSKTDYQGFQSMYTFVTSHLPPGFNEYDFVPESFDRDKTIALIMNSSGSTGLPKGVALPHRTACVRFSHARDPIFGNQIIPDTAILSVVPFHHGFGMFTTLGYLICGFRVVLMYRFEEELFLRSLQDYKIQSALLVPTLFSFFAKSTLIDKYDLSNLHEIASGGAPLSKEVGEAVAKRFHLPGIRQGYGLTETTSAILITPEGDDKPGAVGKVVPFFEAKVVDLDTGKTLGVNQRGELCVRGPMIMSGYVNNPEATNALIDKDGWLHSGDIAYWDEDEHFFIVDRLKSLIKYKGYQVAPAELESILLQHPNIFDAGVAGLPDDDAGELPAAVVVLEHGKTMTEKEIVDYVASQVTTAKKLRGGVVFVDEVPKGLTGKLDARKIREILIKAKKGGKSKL
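Purified P. pyralis luciferase (10nM final) with 10uM D-luciferin and 10uM ATP (Km levels) in 50mM Tris acetate pH 7.5, 10mM Mg acetate, 0.01% Tween-20, 0.05% BSA; qHTS 6-point titration, ~60 µM downward; luminescence read.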
* hit, by the source's call; [ ] = remark or other dose. Calls come from the whole dose curve; as a rule, active = well fitted curve in the direction sought with a large enough effect; inconclusive = small, poorly fitted or top-dose-only effect, or another doubt; inactive = no such curve, though single readings can be large; an effect the other way counts as inactive or inconclusive. Potency is the fitted concentration of half-maximal effect.

For N#C/C(=C\c1ccc(O)cc1)c1nc2ccccc2o1 the results were Rab9 prom act inconclusive, NPC1 promoter act inconclusive, ELG1 genotox inconclusive and FLuc modulator 11µM*.
For CC(=O)Nc1ccc(NC(=O)C(C)OC(=O)/C(C#N)=C/c2ccc(N(C)C)cc2)cc1 (stereo not given) the results were Rab9 prom act inconclusive, NPC1 promoter act 28%, ELG1 genotox 18µM* and FLuc modulator 9.5µM*.
For Cc1cc(-c2nc3cccnc3s2)ccc1NS(=O)(=O)c1ccc2c(c1)OCCO2 the results were SMN2 splice up 7%, Rab9 prom act 0%, NPC1 promoter act 4%, ELG1 genotox 1% and FLuc modulator inconclusive.
For On1c(-c2ccc(Cl)cc2)nc2ccccc21 the results were SMN2 splice up -27%, Rab9 prom act inconclusive, NPC1 promoter act inconclusive, ELG1 genotox 10% and FLuc modulator 19µM*.
`O=C(CCC(=O)c1cccs1)c1cccs1` gave Rab9 prom act 0.63µM*, NPC1 promoter act 1.3µM*, ELG1 genotox 16µM* and FLuc modulator 4.8µM*.
`CCOc1ccccc1NC(=O)c1ccc2c(Cl)c3c(nc2c1)CCCC3` gave SMN2 splice up -2% and FLuc modulator 2.7µM*.
Cc1cccc(OCC(=O)Nc2ccccc2OCc2cc(=O)n3cc(C)ccc3n2)c1 was read as FLuc modulator 6%.
`Cc1ccc(NC(=O)C(=O)NCCCN2CCCC2=O)c(C)c1` gave Rab9 prom act inconclusive, NPC1 promoter act 24%, ELG1 genotox 12% and FLuc modulator inconclusive.
`Cc1ccc(-n2ncc3c(N4CCN(C)CC4)ncnc32)cc1` gave FLuc modulator 3µM*.
O=C(Oc1ccc(/C=N/NC(=O)c2ccccc2O)cc1)c1ccccc1 was read as SMN2 splice up -2%, Rab9 prom act -3%, NPC1 promoter act 2%, ELG1 genotox inconclusive and FLuc modulator inconclusive.
CC(OC(=O)C1CC(=O)N(Cc2ccco2)C1)C(=O)Nc1cccc(C#N)c1 (stereo not given) was read as Rab9 prom act 2%, NPC1 promoter act -1%, ELG1 genotox 1% and FLuc modulator -1%.
Screening COc1ccc2oc(C(=O)NCCC(C)C)c(C)c2c1 returned SMN2 splice up 11µM*, Rab9 prom act inconclusive, NPC1 promoter act 3.2µM*, ELG1 genotox inconclusive and FLuc modulator 3.4µM*.
`Cc1c(C(=O)Nc2cccc(C(F)(F)F)c2)oc2ccc(S(=O)(=O)N3CCC4(CC3)OCCO4)cc12` gave FLuc modulator -3%.
For CCN(c1ccc(C)cc1)S(=O)(=O)c1nnc(NC(=O)C2CCCCC2)s1 the results were FLuc modulator 11µM*.
`COc1ccc(C)cc1NC(=O)COC(=O)Cc1ccc(-c2ccccc2)cc1` gave Rab9 prom act 0%, NPC1 promoter act -1%, ELG1 genotox 7% and FLuc modulator inconclusive.
For COc1c(-c2ccc([N+](=O)[O-])cc2[N+](=O)[O-])c(=O)n(C)c(=O)n1C the results were Rab9 prom act 1%[1.84 µM], NPC1 promoter act -1%, ELG1 genotox -4% and FLuc modulator inconclusive.
Screening Cc1ccccc1C(=O)Nc1ccc(O)cc1C(=O)O returned SMN2 splice up 4%, Rab9 prom act -2%, NPC1 promoter act 0%, ELG1 genotox -1% and FLuc modulator inconclusive.
`COc1ccc(CN(C)C(=O)c2ccc3c(=O)n4c(nc3c2)CCC4)cc1` gave Rab9 prom act 1.8µM*, NPC1 promoter act 2.2µM*, ELG1 genotox inconclusive and FLuc modulator 8.5µM*.
Screening CCN1C(=O)[C@H]2[C@@H](c3ccc(-c4ccc(OC)cc4)cc3)N3CCCC[C@@]3(C(=O)OC)[C@H]2C1=O returned Rab9 prom act -4%, NPC1 promoter act 0%, ELG1 genotox -9% and FLuc modulator -3%.
COc1ccc(-c2csc(N3CCC(c4ccccc4)C3)n2)cc1 (stereo not given) was read as SMN2 splice up -23%, Rab9 prom act inconclusive, NPC1 promoter act inconclusive, ELG1 genotox 12% and FLuc modulator 4.3µM*.
For CN1C(=O)/C(=C\c2ccc(N(C)C)cc2)OC1=S the results were Rab9 prom act inconclusive, NPC1 promoter act inconclusive, ELG1 genotox 11% and FLuc modulator inconclusive.
Screening CCOC(=O)CNC(=O)COc1coc(CN2CCN(Cc3ccccc3)CC2)cc1=O returned Rab9 prom act 1%, NPC1 promoter act -1%, ELG1 genotox -1% and FLuc modulator -1%.
`Cc1ccnc(NC(=O)COC(=O)c2ccc(F)cc2F)n1` gave Rab9 prom act -1%, NPC1 promoter act 0%, ELG1 genotox -1% and FLuc modulator -1%.
Screening CC1=C(C)CC(C(=O)Nc2ccc3c(c2)OCO3)C(C(=O)O)C1 (stereo not given) returned SMN2 splice up 1%, Rab9 prom act 2%, NPC1 promoter act -10%, ELG1 genotox 4% and FLuc modulator -7%.
Screening O=C(Nc1cccc(C(F)(F)F)c1)c1cccnc1 returned SMN2 splice up -10% and FLuc modulator 0%.
`O=C(NN/C(=N/S(=O)(=O)c1ccc(Cl)cc1)c1ccccc1)c1cccc(Cl)c1` gave Rab9 prom act inconclusive, NPC1 promoter act 4µM*, ELG1 genotox 16µM* and FLuc modulator 6µM*.
Screening COC(=O)c1ccc(/C(O)=C(\C#N)c2nc3ccccc3s2)cc1 returned Rab9 prom act 3.2µM*, NPC1 promoter act 2.8µM*, ELG1 genotox 3% and FLuc modulator 7.6µM*.
For CCCCn1c(CNC(=O)C23CC4CC(CC(C4)C2)C3)nnc1SC(C)CC (stereo not given) the results were SMN2 splice up -27%, Rab9 prom act -22%, NPC1 promoter act -2%, ELG1 genotox -4% and FLuc modulator -2%.
COCc1cc(C)n(CC(=O)Nc2cc(C)cc(C)c2)c(=O)c1C#N was read as Rab9 prom act -9%, NPC1 promoter act -11%, ELG1 genotox 0% and FLuc modulator 0%.
Screening O=C(/C=C\c1ccco1)c1ccc(NC(=O)c2ccco2)cc1 returned Rab9 prom act inconclusive, NPC1 promoter act inconclusive, ELG1 genotox inconclusive and FLuc modulator 11µM*.
Screening COc1cc(/C=N/NC(=O)c2cc3ccccc3[nH]2)ccc1O returned Rab9 prom act 7%, NPC1 promoter act 2%, ELG1 genotox -11% and FLuc modulator 17µM*.
